Assay outcomes: PubChem BioAssay, several laboratories
An excerpt weighted towards active compounds, which were near 3.6% of everything screened.
CRFR2-BP antag = antagonists of CRF-BP/CRF-R2 complex, primary screen, cell-based, HEK293, calcium dye fluorescence, uHTS | CRF-induced calcium fluorescence | inhibition, % at 11.8 µM | 0.59% of 350,000 active | AID 588475, 2011;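 active = inhibition of the ligand-induced calcium signal above about 50% at the single tested concentration, limit read from the data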
Myeloid diff 2 = induction of myeloid progenitor differentiation, primary screen, cell-based, flow cytometry, MLPCN library; AID 624256, 2012; 1% of 360,000 active; calls only at 10 µM; ER-HoxA9 myeloid progenitors, lysozyme-GFP differentiation;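 active = normalized GFP-positive differentiation at or above the plate's own cutoff, the solvent-only control mean plus 3 SD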;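 note: cells exposed to compound for four days before flow analysis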
NadD block = inhibitors of S. aureus NadD, primary screen, biochemical, colorimetric, uHTS | 0.78% of 360,000 active | inhibition, % at 20 µM | purified NadD enzyme, colorimetric absorbance read-out; in the data active = inhibition above about 26%
FAS TE block = FAS thioesterase domain inhibitors, primary screen, biochemical, fluorescence intensity, uHTS; Fatty acid synthase (Homo sapiens), P49327; recombinant FAS-TE, OMFH fluorogenic substrate, fluorescence endpoint; inhibition, % at 15 µM; 0.67% of 360,000 active;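 active = compounds whose normalised, plate-corrected inhibition of enzyme fluorescence in the single-dose primary screen is 50% or more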;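 note: 0% = DMSO with enzyme and 100% = substrate without enzyme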
NRP1-CendR mod = modulators of CendR peptide binding to NRP-1, primary screen, biochemical, fluorescence polarization, uHTS; 0.85% of 360,000 active; FAM-RPARPAR peptide binding to NRP-1; Neuropilin-1 (Homo sapiens), O14786; AID 602438, 2012; inhibition, % at 25 µM;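 active = inhibition or corrected inhibition above about 18%, plus a signal ratio from 0.5 to 1.5, limit read from the data, passing the limit was not always enough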
FAS-TE conf = FAS thioesterase domain inhibitors, confirmation, biochemical, fluorescence intensity, single concentration. shares compounds with FAS TE block. recombinant FAS-TE, OMFH fluorogenic substrate. inhibition, % at 15 µM. AID 624325, 2012. 45% of 2,300 active;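 active = compounds inhibiting the enzyme by at least 50% at 15 µM in any one of the replicates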;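 note: 0% = enzyme with DMSO only and 100% = wells lacking enzyme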
NadD conf = inhibitors of S. aureus NadD, confirmation, biochemical, colorimetric, single concentration; inhibition, % at 20 µM; AID 624309, 2012; purified S. aureus NadD, colorimetric enzyme assay; shares compounds with NadD block; 13% of 2,000 active; in the data active = inhibition mostly above about 42%, no sharp cut-off; inactive = mostly below about 42%
Myeloid diff CP1 = inducers of myeloid progenitor differentiation, confirmation, cell-based, GFP/Mac1 flow cytometry, cherry pick 01. shares compounds with Myeloid diff 2. ER-HoxA9 myeloid progenitors, GFP/Mac1 double-positive flow. calls only. 2% of 2,300 active. AID 651706, 2012;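 active = share of green or green-and-red cells above 9 and 9% in run 1 or 4 and 3% in run 2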
GFP autofluor = compound fluorescence in myeloid differentiation counter-screen; 7.4% of 2,300 active; ER-HoxA9 myeloid progenitors, no estrogen, GFP autofluorescence flow cytometry; vehicle wells 0%, positive control 100%; fluorescence response, % (test concentration not listed); AID 651707; shares compounds with Myeloid diff 2;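 active = over 5% cells positive for green fluorescent reporter, or over 2% positive for both it and APC stain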;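 note: range taken on the double positive population between DMSO and positive control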
* hit, by the source's call.

O=C1CC(/C=C/c2ccc([N+](=O)[O-])cc2)=Nc2ccccc2N1 was read as CRFR2-BP antag 6, Myeloid diff 2 inactive, NadD block 36*, FAS TE block 22, NRP1-CendR mod 2 and NadD conf 2.
For Cc1cccc(C2(c3cccc(C)c3)CC2C(=O)Nc2ccc([N+](=O)[O-])cc2O)c1 (stereo not given) the results were CRFR2-BP antag 21, Myeloid diff 2 inactive, NadD block 30*, FAS TE block -16, NRP1-CendR mod -7 and NadD conf 50*.
`CCO[C@@H]1OC(C(=O)N2CCCCCCC2)=C[C@H](C2CCCCC2)[C@H]1CCCO` gave CRFR2-BP antag 2, Myeloid diff 2 inactive, NadD block -5, FAS TE block 0 and NRP1-CendR mod 5.
Screening CN(Cc1ccccc1)C(=O)c1ccc(NC(=O)Cc2ccc(NC(=O)C3CCN(C(=O)C4CCCC4)CC3)cc2)cc1 returned CRFR2-BP antag 46, Myeloid diff 2 inactive, NadD block 6, FAS TE block -4 and NRP1-CendR mod -4.
For CCc1cc(C(=O)N2CCCC(N3CCN(c4cccc(C(F)(F)F)c4)CC3)C2)n(C)n1 (stereo not given) the results were CRFR2-BP antag 14, Myeloid diff 2 inactive, NadD block 38*, FAS TE block -1, NRP1-CendR mod 6 and NadD conf -2.
Screening CC1=C(C(=O)N(C(C)C)C(C)C)CC(CC(=O)NCc2ccco2)C(=O)N1CCC1=CCCCC1 (stereo not given) returned Myeloid diff 2 inactive, NadD block 0, FAS TE block -1 and NRP1-CendR mod 5.
`CCOc1ccc(S(=O)(=O)Nc2ccc(C(=O)N/N=C/c3c(C)nn(-c4ccccc4)c3N3CCCC3)cc2)cc1` gave CRFR2-BP antag 0, Myeloid diff 2 inactive, NadD block 33*, FAS TE block 55*, NRP1-CendR mod 21*, FAS-TE conf 0 and NadD conf 24.
CC(C)C(=O)N1CCC1(C)C(=O)Nc1nc2ccccc2[nH]1 (stereo not given) was read as Myeloid diff 2 inactive, NadD block 5, FAS TE block -6 and NRP1-CendR mod 2.
Screening COc1ccc(NC(=S)NC23CC4CC(CC(C4)C2)C3)cc1OC returned CRFR2-BP antag -7, Myeloid diff 2 inactive, NadD block 2, FAS TE block 8 and NRP1-CendR mod -6.
For Cc1cc(C)n2nc(-c3ccsc3-n3c(C)ccc3C)cc2n1 the results were CRFR2-BP antag 12, Myeloid diff 2 active, NadD block 39*, FAS TE block -67, NRP1-CendR mod -133 and NadD conf 14.
`O=c1c2nncn2c2cccnc2n1CCNc1ncc(C(F)(F)F)cc1Cl` gave CRFR2-BP antag 2, Myeloid diff 2 inactive, NadD block -8, FAS TE block 9 and NRP1-CendR mod -16.
C/C(=C/c1ccccc1)C(=O)N1CCC(C)CC1 was read as CRFR2-BP antag -1, Myeloid diff 2 inactive, NadD block 2, FAS TE block -1, NRP1-CendR mod -122, Myeloid diff CP1 inactive and GFP autofluor 0.
O=C(Nc1cccc(S(=O)(=O)N2CCCCC2)c1)c1ccc2c(=O)n3c(nc2c1)CCCCC3 was read as CRFR2-BP antag 6, Myeloid diff 2 inactive, NadD block 5, FAS TE block 60*, NRP1-CendR mod -2, FAS-TE conf 22, Myeloid diff CP1 inactive and GFP autofluor 0.
COc1ccc(S(=O)(=O)Nc2ccc3c(c2)OCO3)cc1C(=O)O was read as CRFR2-BP antag -14, Myeloid diff 2 inactive, NadD block -3, FAS TE block -6 and NRP1-CendR mod 16.
`Cc1cc(=O)oc2cc(OCc3ccc(S(=O)(=O)N4CCOCC4)cc3)ccc12` gave CRFR2-BP antag -23, Myeloid diff 2 active, NadD block 0, FAS TE block 67*, NRP1-CendR mod 6, FAS-TE conf 14, Myeloid diff CP1 inactive and GFP autofluor 0.
C[C@H]1CN([C@@H](C)CO)C(=O)CCCn2nncc2CO[C@H]1CN(C)S(=O)(=O)c1ccc2c(c1)OCCCO2 was read as CRFR2-BP antag -15, Myeloid diff 2 inactive, NadD block -1, FAS TE block -6, NRP1-CendR mod 2, Myeloid diff CP1 inactive and GFP autofluor 0.
O=C(c1ccco1)N1CC2(CC(c3ccc(Cl)cc3)=NO2)CN1Cc1ccc(Br)cc1 (stereo not given) was read as CRFR2-BP antag -11, Myeloid diff 2 inactive, NadD block 13, FAS TE block 34, NRP1-CendR mod -2, Myeloid diff CP1 inactive and GFP autofluor 0.
For COc1ccccc1NS(=O)(=O)c1ccc(N/N=C/c2c(C)nn(-c3ccccc3)c2N2CCCC2)c([N+](=O)[O-])c1 the results were CRFR2-BP antag 56*, Myeloid diff 2 inactive, NadD block 38*, FAS TE block 64*, NRP1-CendR mod -2, FAS-TE conf 17 and NadD conf 14.
For CCCCn1c2c(c(=N)c3c1CCC3)CCC2 the results were CRFR2-BP antag -7, Myeloid diff 2 inactive, NadD block 6, FAS TE block -6, NRP1-CendR mod 6, Myeloid diff CP1 inactive and GFP autofluor 0.
Cc1cc(NCCCCCCCNc2cc(C)nc3cc([N+](=O)[O-])ccc23)c2ccc([N+](=O)[O-])cc2n1 was read as CRFR2-BP antag 37, Myeloid diff 2 inactive, NadD block 66*, FAS TE block -18, NRP1-CendR mod 16 and NadD conf 65*.
`O=C(NCc1ccccc1)C1C(c2ccc3c(c2)OCO3)=Nc2ccccc2N1C(=O)c1ccco1` (stereo not given) gave Myeloid diff 2 inactive, NRP1-CendR mod 4, Myeloid diff CP1 inactive and GFP autofluor 0.
For Cc1nn(-c2ccccc2)c(N2CCCC2)c1/C=N/Nc1ccc(S(=O)(=O)Nc2ccccc2)cc1[N+](=O)[O-] the results were CRFR2-BP antag 15, Myeloid diff 2 inactive, NadD block 47*, FAS TE block 53*, NRP1-CendR mod -7, FAS-TE conf 5 and NadD conf 22.
Screening COc1cc(OC)c2c(-c3ccccc3)cc(=O)oc2c1C(CC(=O)N1CCN(c2ccccc2)CC1)c1ccc(N(C)C)cc1 (stereo not given) returned CRFR2-BP antag 1, Myeloid diff 2 inactive, NadD block 30*, FAS TE block 70*, NRP1-CendR mod 21, FAS-TE conf 14 and NadD conf 1.
Screening CC(C)C[C@@H](CNCC(=O)[C@H](CC(=O)O)NC(=O)c1[nH]cnc1C(=O)N[C@H](CN)CC(C)C)NC(=O)c1nc[nH]c1C(=O)N[C@@H](Cc1ccccc1)C(=O)O returned CRFR2-BP antag -12, Myeloid diff 2 inactive, NadD block 35*, FAS TE block -6, NRP1-CendR mod 15 and NadD conf 52*.
